According to PubChem BioAssay (EPA / NIEHS):
Results filed as inconclusive are left out. The source made the active and inactive calls. How the source made its calls: active means hit-call score of the fitted dose curve at least 0.9, where 1 is the maximum; inconclusive means response in the unintended direction; inactive means score below 0.9.

How the values were obtained:
[1] = target: mouse Cholecystokinin, CCK1 Receptor (CCKA), Cckar (gene 12425) (UniProt O08786); assay: NVS_GPCR_mCCKAPeripheral: NovaScreen (NVS) G Protein-Coupled Receptor Assay for mouse Cholecystokinin, CCK1 Receptor (CCKA) (AID 2283285)
Method: (§1) NVS_GPCR_mCCKAPeripheral is a biochemical, single-readout assay that uses extracted gene-proteins from Mouse pancreatic membranes in a tissue-based cell-free assay. Measurements were taken 2 hours after chemical dosing in a 96-well plate.NVS_GPCR_mCCKAPeripheral is one of one assay component(s) measured or calculated from the NVS_GPCR_mCCKAPeripheral assay. It is designed to make measurements of radioligand binding, a form of binding reporter, as detected with scintillation counting signals by Filter-based radiodetection technology.Data from the assay component NVS_GPCR_mCCKAPeripheral was analyzed into 1 assay endpoint. This assay endpoint, NVS_GPCR_mCCKAPeripheral, was analyzed in the positive analysis fitting direction relative to DMSO as the negative control and baseline of activity. Using a type of binding reporter, loss-of-signal activity can be used to understand changes in the binding as they relate to the gene Cckar. Furthermore, this assay endpoint can be referred to as a primary readout, because the performed assay has only produced 1 assay endpoint. To generalize the intended target to other relatable targets, this assay endpoint is annotated to the gpcr intended target family, where the subfamily is rhodopsin-like receptor.
(§2) Binding assays used specific radioligands (tritiated, iodinated) with non-radioactive competitive displacement ligands in agonist or antagonist protocols (as indicated) and various reference compounds and inhibitors to titrate specific binding to receptors and transporters. Most enzyme assays (CYPs, kinases, phosphatases, proteases, HDACs) used recombinant protein and specific substrates (fluorescence mostly, some colorimetric and radioactive) and inhibitors, followed by a biochemical separation of substrate and product. All assays for the biochemical HTS were initially run in duplicate at a single concentration (10 uM for CYP450 assays and 25 uM for all others). Assay-chemical combinations meeting a pre-defined threshold (e.g., 30% inhibition and other criteria defined below) were then run in singleton concentration-response format with maximum concentration of 20 uM for CYPs and 50 uM for all others. Each assay was run with positive and negative controls, and concurrent controls on every plate. The follow-up (secondary) screen tested active chemical-pairs in concentration series, as well as a few additional assays not tested in the primary screen, some selected negative inactives, and several cases re-run in the concentration series for confirmatory purposes.

[2] = system: rabbit Platelet Activating Factor Receptor (PAF), gene 100354046; assay: NVS_GPCR_rabPAF: NovaScreen (NVS) G Protein-Coupled Receptor Assay for rabbit Platelet Activating Factor Receptor (PAF) (AID 2283287)
Method in brief: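 Rabbit platelet membrane preparation; radioligand displacement read by filter-based scintillation counting 1 h after dosing, loss of signal versus DMSO. Primary screen in duplicate at 25 uM, actives followed up in concentration series.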

[3] = target: rat Adrenergic, Alpha 1, Non-selective Receptor (Adra1), Adra1a (gene 29412) (UniProt P43140); assay: NVS_GPCR_rAdra1_NonSelective: NovaScreen (NVS) G Protein-Coupled Receptor Assay for rat Adrenergic, Alpha 1, Non-selective Receptor (Adra1) (AID 2283289)
Method in brief: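 Rat forebrain membranes; radioligand displacement read by filter-based scintillation counting 1 h after dosing. Primary screen in duplicate at 25 uM; hits (e.g. ≥30% inhibition) rerun as concentration–response to 50 uM max. Fitted versus DMSO.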

[4] = target: human Opioid Receptor Mu (Opiate Mu), OPRM1 (gene 4988) (UniProt P35372); assay: NVS_GPCR_hOpiate_mu: NovaScreen (NVS) G Protein-Coupled Receptor Assay for human Opioid Receptor Mu (Opiate Mu) (AID 2283290);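 further: hits lower bound tracer signal versus DMSO meaning displacement of the ligand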
Method in brief: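 Here, radioligand binding to CHO-extracted receptor was measured after 2.5 h using filter-based scintillation detection. Initial single-concentration screening used 25 uM in duplicate with plate controls; confirmed actives went to concentration-response testing.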

[5] = target: guinea pig Bradykinin Receptor B2 (BK2), BDKRB2 (gene 100135486) (UniProt O70526); assay: NVS_GPCR_gBK2: NovaScreen (NVS) G Protein-Coupled Receptor Assay for guinea pig Bradykinin Receptor B2 (BK2) (AID 2283292)
Method: as §1, with “NVS_GPCR_gBK2” for “NVS_GPCR_mCCKAPeripheral”, “Guinea pig ileum” for “Mouse pancreatic”, “1 hour” for “2 hours”, “48-well plate.NVS_GPCR_gBK2” for “96-well plate.NVS_GPCR_mCCKAPeripheral”, “NVS_GPCR_gBK2,” for “NVS_GPCR_mCCKAPeripheral,”, “Bdkrb2.” for “Cckar.”
Binding assays used specific radioligands (tritiated, iodinated) with non-radioactive competitive displacement ligands in agonist or antagonist protocols (as indicated) and various reference compounds and inhibitors to titrate specific binding to receptors and transporters. Most enzyme assays (CYPs, kinases, phosphatases, proteases, HDACs) used recombinant protein and specific substrates (fluorescence mostly, some colorimetric and radioactive) and inhibitors, followed by a biochemical separation of substrate and product. All assays for the biochemical HTS were initially run in duplicate at a single concentration (10 uM for CYP450 assays and 25 uM for all others). […]

[6] = target: mouse Cholecystokinin, CCK2 Receptor (CCKB), Cckbr (gene 12426) (UniProt P56481); assay: NVS_GPCR_mCKKBCentral: NovaScreen (NVS) G Protein-Coupled Receptor Assay for mouse Cholecystokinin, CCK2 Receptor (CCKB) (AID 2283293)
Method in brief: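 Radioligand displacement binding on mouse forebrain membranes, 2 h exposure, filter-based scintillation counting. Primary screen in duplicate at 25 uM; actives (e.g. ≥30% inhibition) retested in concentration-response up to 50 uM; loss of binding signal relative to DMSO.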

[7] = target: guinea pig Serotonin, 5-Hydroxytryptamine Receptor 4 (5HT4), HTR4 (gene 100135548) (UniProt O70528); assay: NVS_GPCR_g5HT4: NovaScreen (NVS) G Protein-Coupled Receptor Assay for guinea pig Serotonin, 5-Hydroxytryptamine Receptor 4 (5HT4) (AID 2283294)
Method: as §1, with “NVS_GPCR_g5HT4” for “NVS_GPCR_mCCKAPeripheral”, “Guinea pig striatal” for “Mouse pancreatic”, “1 hour” for “2 hours”, “48-well plate.NVS_GPCR_g5HT4” for “96-well plate.NVS_GPCR_mCCKAPeripheral”, “NVS_GPCR_g5HT4,” for “NVS_GPCR_mCCKAPeripheral,”, “Htr4.” for “Cckar.”
as §2, with “Assay-chemical combinations meeting a pre-defined threshold (e.g., 30% inhibition and other criteria defined below) were then run in singleton concentration-response format with maximum concentration of 20 uM for CYPs and 50 uM for all others.” left out

[8] = system: guinea pig Atrionatriuretic Peptide Receptor A (ANPA), gene 100135578; assay: NVS_GPCR_gANPA: NovaScreen (NVS) G Protein-Coupled Receptor Assay for guinea pig Atrionatriuretic Peptide Receptor A (ANPA) (AID 2283291)
Method: NVS_GPCR_gANPA is a biochemical, single-readout assay that uses extracted gene-proteins from Guinea pig cerebellar membranes in a tissue-based cell-free assay. Measurements were taken 1 hour after chemical dosing in a 96-well plate.NVS_GPCR_gANPA is one of one assay component(s) measured or calculated from the NVS_GPCR_gANPA assay. It is designed to make measurements of radioligand binding, a form of binding reporter, as detected with scintillation counting signals by Filter-based radiodetection technology.Data from the assay component NVS_GPCR_gANPA was analyzed into 1 assay endpoint. This assay endpoint, NVS_GPCR_gANPA, was analyzed in the positive analysis fitting direction relative to DMSO as the negative control and baseline of activity. Using a type of binding reporter, loss-of-signal activity can be used to understand changes in the binding as they relate to the gene Nppa. Furthermore, this assay endpoint can be referred to as a primary readout, because the performed assay has only produced 1 assay endpoint. To generalize the intended target to other relatable targets, this assay endpoint is annotated to the lyase intended target family, where the subfamily is guanylyl cyclase. […]

[9] = target: rat Serotonin, 5-Hydroxytryptamine Receptor 1 (5HT1), Non-Selective Binding, Htr1a (gene 24473) (UniProt P19327); assay: NVS_GPCR_r5HT1_NonSelective: NovaScreen (NVS) G Protein-Coupled Receptor Assay for rat Serotonin, 5-Hydroxytryptamine Receptor 1 (5HT1), Non-Selective Binding (AID 2283286)
Method in brief: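 Rat cortical membranes, radioligand displacement, 1 h incubation, read by filter scintillation. Primary screen in duplicate at 25 uM. Hits (e.g. ≥30% inhibition) went to concentration-response up to 50 uM, fitted as loss of binding versus DMSO.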

Chain of human Opioid Receptor Mu (Opiate Mu), OPRM1 (gene 4988) (P35372 whole entry, looked up): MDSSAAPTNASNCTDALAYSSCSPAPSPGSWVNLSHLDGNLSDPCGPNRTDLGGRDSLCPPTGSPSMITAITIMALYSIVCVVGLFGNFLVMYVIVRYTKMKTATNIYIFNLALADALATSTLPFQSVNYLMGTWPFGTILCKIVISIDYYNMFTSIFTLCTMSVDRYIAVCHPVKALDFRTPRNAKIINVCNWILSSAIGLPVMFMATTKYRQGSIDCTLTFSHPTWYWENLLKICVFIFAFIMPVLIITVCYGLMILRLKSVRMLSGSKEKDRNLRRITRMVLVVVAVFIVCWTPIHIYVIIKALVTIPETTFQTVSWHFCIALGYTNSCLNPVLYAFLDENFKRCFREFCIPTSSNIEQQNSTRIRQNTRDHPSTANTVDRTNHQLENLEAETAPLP
Chain of mouse Cholecystokinin, CCK1 Receptor (CCKA), Cckar (gene 12425) (O08786 whole entry, looked up): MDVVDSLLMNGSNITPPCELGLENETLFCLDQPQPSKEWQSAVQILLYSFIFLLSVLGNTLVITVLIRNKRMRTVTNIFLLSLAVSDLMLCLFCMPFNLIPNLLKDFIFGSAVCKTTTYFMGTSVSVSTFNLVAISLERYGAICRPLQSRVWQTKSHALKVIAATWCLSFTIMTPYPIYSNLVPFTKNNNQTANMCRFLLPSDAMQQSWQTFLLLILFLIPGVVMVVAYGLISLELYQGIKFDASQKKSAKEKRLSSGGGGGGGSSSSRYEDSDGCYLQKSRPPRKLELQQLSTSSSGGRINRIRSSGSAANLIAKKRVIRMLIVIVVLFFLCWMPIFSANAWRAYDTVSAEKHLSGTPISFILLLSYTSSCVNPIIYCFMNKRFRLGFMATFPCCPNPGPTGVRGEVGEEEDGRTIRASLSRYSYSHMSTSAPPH
Chain of rat Adrenergic, Alpha 1, Non-selective Receptor (Adra1), Adra1a (gene 29412) (P43140 whole entry, looked up): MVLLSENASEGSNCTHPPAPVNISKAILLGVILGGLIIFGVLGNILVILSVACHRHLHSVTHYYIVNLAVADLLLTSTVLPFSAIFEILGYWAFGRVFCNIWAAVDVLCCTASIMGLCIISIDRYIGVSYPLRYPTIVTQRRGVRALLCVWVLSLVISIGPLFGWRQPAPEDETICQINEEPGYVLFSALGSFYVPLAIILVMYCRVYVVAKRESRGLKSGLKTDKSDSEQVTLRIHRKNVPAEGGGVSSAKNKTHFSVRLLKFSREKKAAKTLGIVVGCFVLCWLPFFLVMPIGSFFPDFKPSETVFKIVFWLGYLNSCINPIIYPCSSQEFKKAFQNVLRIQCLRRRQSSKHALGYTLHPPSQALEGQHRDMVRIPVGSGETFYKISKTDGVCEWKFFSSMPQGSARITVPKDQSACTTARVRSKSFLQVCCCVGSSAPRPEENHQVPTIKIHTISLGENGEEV
Chain of guinea pig Bradykinin Receptor B2 (BK2), BDKRB2 (gene 100135486) (O70526 whole entry, looked up): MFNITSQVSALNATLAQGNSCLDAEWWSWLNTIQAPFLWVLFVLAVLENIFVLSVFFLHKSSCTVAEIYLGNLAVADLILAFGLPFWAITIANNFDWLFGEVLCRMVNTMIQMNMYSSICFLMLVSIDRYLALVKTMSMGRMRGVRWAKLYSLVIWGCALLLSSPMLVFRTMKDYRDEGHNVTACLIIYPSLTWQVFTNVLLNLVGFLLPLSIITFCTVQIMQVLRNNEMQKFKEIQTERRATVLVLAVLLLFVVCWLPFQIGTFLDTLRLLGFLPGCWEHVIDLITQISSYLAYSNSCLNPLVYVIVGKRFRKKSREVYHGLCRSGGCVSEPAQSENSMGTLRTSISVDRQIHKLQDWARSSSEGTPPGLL
Chain of guinea pig Serotonin, 5-Hydroxytryptamine Receptor 4 (5HT4), HTR4 (gene 100135548) (O70528 whole entry, looked up): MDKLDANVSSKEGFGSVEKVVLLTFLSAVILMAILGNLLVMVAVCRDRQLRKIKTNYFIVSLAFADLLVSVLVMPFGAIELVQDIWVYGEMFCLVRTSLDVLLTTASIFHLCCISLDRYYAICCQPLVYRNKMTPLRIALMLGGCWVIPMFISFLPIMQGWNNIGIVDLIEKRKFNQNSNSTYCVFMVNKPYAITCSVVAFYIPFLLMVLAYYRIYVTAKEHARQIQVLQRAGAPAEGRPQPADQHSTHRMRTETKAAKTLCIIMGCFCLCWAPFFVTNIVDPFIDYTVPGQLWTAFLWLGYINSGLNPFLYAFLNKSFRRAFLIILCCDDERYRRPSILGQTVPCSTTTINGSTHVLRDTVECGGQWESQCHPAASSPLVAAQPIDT
Chain of mouse Cholecystokinin, CCK2 Receptor (CCKB), Cckbr (gene 12426) (P56481 whole entry, looked up): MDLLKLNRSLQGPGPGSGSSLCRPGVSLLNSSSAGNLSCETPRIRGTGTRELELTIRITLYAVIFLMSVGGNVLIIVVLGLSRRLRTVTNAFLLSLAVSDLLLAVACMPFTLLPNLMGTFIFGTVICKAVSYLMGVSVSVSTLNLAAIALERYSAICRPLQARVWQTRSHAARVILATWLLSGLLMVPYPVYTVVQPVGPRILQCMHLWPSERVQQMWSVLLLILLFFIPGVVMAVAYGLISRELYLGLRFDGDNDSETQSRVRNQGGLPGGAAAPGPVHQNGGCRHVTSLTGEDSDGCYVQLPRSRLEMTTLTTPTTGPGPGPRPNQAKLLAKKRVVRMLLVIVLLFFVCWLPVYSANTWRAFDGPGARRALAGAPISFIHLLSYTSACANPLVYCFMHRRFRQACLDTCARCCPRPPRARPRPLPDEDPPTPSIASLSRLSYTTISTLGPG
Chain of rat Serotonin, 5-Hydroxytryptamine Receptor 1 (5HT1), Non-Selective Binding, Htr1a (gene 24473) (P19327 whole entry, looked up): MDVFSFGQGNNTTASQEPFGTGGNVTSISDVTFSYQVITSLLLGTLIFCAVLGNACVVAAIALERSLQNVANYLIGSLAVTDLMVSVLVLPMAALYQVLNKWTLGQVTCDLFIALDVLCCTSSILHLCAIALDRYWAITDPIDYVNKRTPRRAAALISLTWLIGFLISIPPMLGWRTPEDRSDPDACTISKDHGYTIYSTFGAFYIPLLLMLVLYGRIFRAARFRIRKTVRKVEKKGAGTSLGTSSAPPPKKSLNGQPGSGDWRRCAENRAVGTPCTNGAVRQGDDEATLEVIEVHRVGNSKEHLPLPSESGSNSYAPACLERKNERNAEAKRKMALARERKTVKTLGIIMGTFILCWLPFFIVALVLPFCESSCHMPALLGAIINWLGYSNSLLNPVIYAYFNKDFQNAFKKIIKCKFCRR

[Cl-].[Cl-].[Hg+2]
AC50 [1]: 18 µM (active)
AC50 [2]: 36.7 µM (active)
AC50 [3]: 2.86 µM (active)
AC50 [4]: 0.197 µM (active)
AC50 [5]: 25 µM (active)
AC50 [6]: 38.6 µM (active)
AC50 [7]: 7.68 µM (active)

CCCSC(=O)N(CCC)CCC
outcome [5]: inactive

CN(C)[C@@H]1C(=O)C(C(N)=O)=C(O)[C@@]2(O)C(=O)C3=C(O)c4c(O)cccc4[C@@](C)(O)[C@H]3C[C@@H]12
AC50 [1]: 25 µM (active)

CC(C)N(Cc1ccccc1)C(=O)C(C)(C)C
AC50 [2]: 13.1 µM (active)

O=C(Oc1ccc(Br)cc1)N1CCN2CCC1CC2
outcome [3]: inactive
AC50 [7]: 14.8 µM (active)

COc1cc(C=O)cc2c1[C@H](COC(N)=O)[C@]1(OC(C)=O)ON2C[C@H]2[C@@H]1N2C(C)=O
outcome [8]: inactive

O=[N+]([O-])c1ccc(Oc2ccc(Cl)cc2Cl)cc1
outcome [1]: inactive
outcome [4]: inactive

CCNS(=O)(=O)C(F)(F)C(F)(F)C(F)(F)C(F)(F)C(F)(F)C(F)(F)C(F)(F)C(F)(F)F
outcome [8]: inactive

CCCCCCCCn1sccc1=O
AC50 [4]: 7.66 µM (active)
AC50 [7]: 20.2 µM (active)

CC(C)(C)C(O)(CCc1ccc(Cl)cc1)Cn1cncn1 (stereo not drawn)
outcome [1]: inactive
AC50 [2]: 16.7 µM (active)

CCC[CH2][Sn]([Cl])([CH2]CCC)[CH2]CCC
AC50 [1]: 0.228 µM (active)
AC50 [9]: 17.2 µM (active)
AC50 [2]: 5.79 µM (active)
AC50 [3]: 8.26 µM (active)
outcome [4]: inactive
AC50 [5]: 10.6 µM (active)
AC50 [6]: 2.25 µM (active)
AC50 [7]: 3 µM (active)

Cc1cc(N=Nc2ccccc2C)ccc1N
outcome [1]: inactive

Cc1ccc(N)c(N)c1
outcome [7]: inactive

CCCCCOC(=O)c1ccccc1C(=O)OCCCCC
outcome [1]: inactive
outcome [6]: inactive
outcome [7]: inactive
